Results filed as inconclusive are left out. Calls of active or inactive are those of the source. Calls follow the shape of the dose curve; as a rule, active = well fitted inhibition curve with a large enough effect; inconclusive = small, poorly fitted or top-dose-only effect; inactive = flat fitted curve, though single readings scatter. Square brackets hold non-standard residues; d marks the D form. Peptide text beside a SMILES is read from it. * marks the point of attachment. Dolaproine = CO[C@@H]([C@@H]1CCCN1)[C@@H](C)C(=O)O; Dil = CC[C@H](C)[C@H](NC)[C@@H](CC(=O)O)OC; NMe2Val = CC(C)[C@@H](C(=O)*)N(C)C; X1 = C[C@@H](N*)[C@@H](O)c1ccccc1; NMeV = CN[C@H](C(=O)O)C(C)C

The assay can be described thus: Identification of antibody-drug conjugate (ADC) payloads which are substrates of ATP-binding cassette drug efflux transporters: ABCB1-HeLa-KB-8-5-11 cell line. The conditions noted are these: KB-8-5-11 (P-gp overexpressing HeLa) viability, CellTiter-Glo, 48 h. An excerpt:
Antibody-drug conjugates (ADCs) feature an antibody recognizing a specific protein joined to a potent toxic payload. Numerous antibody-drug conjugates have received FDA approval; however, clinical resistance arises. Resistance mechanisms include decreased expression or mutation of the antibody target, impaired payload release, or increased expression of ATP-binding cassette (ABC) efflux transporters associated with multidrug resistance. We therefore sought to characterize the interaction of ABC multidrug transporters with ADC payloads. We performed a high-throughput screen with 27 common ADC payloads using cells lines expressing ABC transporters P-glycoprotein (P-gp, encoded by ABCB1) or ABCG2 (encoded by ABCG2). Confirmatory assays were also performed using cells transfected to express P-gp, ABCG2, or MRP1 (encoded by ABCC1). Several commonly used ADC payloads were substrates of P-gp, including calicheamicin gamma1, monomethyl auristatin E, DM1, and DM4. All the pyrrolobenzodiazepines tested - SJG136, SGD-1882, SG2057, and SG3199 - were substrates of P-gp, ABCG2, and MRP1. […] These findings highlight the risk of transporter-mediated resistance with certain ADC payloads and underscore the importance of selecting payloads that evade ABC transporter recognition in future ADC development.
HEK-293 cells were transfected with empty vector (pcDNA) or vector containing the human ABCB1 (MDR-19), ABCG2 (R-5), or ABCC1 gene (MRP1) and were maintained in EMEM with 2 mg/mL G418 added to maintain transporter expression. The HeLa derivative KB-3-1 and the P-gp overexpressing KB-8-5-11 subline were maintained in DMEM; KB-8-5-11 additionally received 100 ng/mL colchicine. H460 parental cells were obtained from the Division of Cancer Treatment and Diagnosis Tumor Repository, National Cancer Institute at Frederick, MD and were cultured in RPMI. The ABCG2 expressing subline H460 MX20 was generated by selecting H460 cells in 20 nM mitoxantrone. Media in all cases was supplemented with 10% FBS and 1% penicillin-streptomycin. We explored 27 common ADC payloads, in two orthogonal, paired cell line sets-a drug selected and transfected set for each transporter--to identify substrates of the ABC transporters P-gp and ABCG2. Compounds were sourced from Levena Biopharma (San Diego, CA), Selleck Chem (Houston, TX), ChemieTek (Indianapolis, IN), or Microsource Discovery Systems (Gaylordsville, CT). Screening was performed as previously described. Briefly, cells were plated at a density of 500 cells/well in 1536 well plates with compounds added using a 1536-head pin tool (Kalypsys, San Diego CA). Cells were incubated with cytotoxic drugs and processed with CellTiter Glo reagent (Promega, Madison, WI) to determine viability after 48 hours. P-gp substrates were identified by comparing compound activity between paired sets of low-expressing (sensitive) and over-expressing (resistant) cell lines.
Consider `COc1cc2cc(c1Cl)N(C)C(=O)C[C@H](OC(=O)[C@H](C)N(C)C(=O)CCC(C)(C)S)[C@]1(C)OC1[C@H](C)C1C[C@@](O)(NC(=O)O1)[C@H](OC)/C=C/C=C(\C)C2` (some centres not stated), for which the Potency was 26.5 nM (active). With `CC[C@H](C)[C@@H]([C@@H](CC(=O)N1CCC[C@H]1[C@H](OC)[C@@H](C)C(=O)N[C@H](C)[C@@H](O)c1ccccc1)OC)N(C)C(=O)[C@@H](NC(=O)[C@H](C(C)C)N(C)C)C(C)C` the figure was 52.9 nM (active); with `COc1cc2cc(C(=O)N3C[C@@H](CCl)c4c3cc(O)c3ccccc43)[nH]c2c(OC)c1OC`, 1.3 nM (active). With `COc1cc2cc(c1Cl)N(C)C(=O)C[C@H](OC(=O)C(C)C)[C@]1(C)O[C@H]1[C@H](C)[C@@H]1C[C@@](O)(NC(=O)O1)[C@H](OC)C=CC=C(C)C2` the figure was 4.7 nM (active). `CC[C@H](C)[C@@H]([C@@H](CC(=O)N1CCC[C@H]1[C@H](OC)[C@@H](C)C(=O)N[C@H](C)[C@@H](O)c1ccccc1)OC)N(C)C(=O)[C@@H](NC(=O)[C@@H](NC)C(C)C)C(C)C` (H-[NMeV]V[Dil][Dolaproine]-X1): the Potency was 211 nM (active). With `CC[C@H](C)[C@H](NC(=O)[C@H]1CCCCN1C)C(=O)N(C)[C@H](C[C@@H](OC(C)=O)c1nc(C(=O)O)cs1)C(C)C` the figure was 4200 nM (active); with `COc1cc2cc(c1Cl)N(C)C(=O)C[C@H](OC(=O)[C@H](C)N(C)C(=O)CCS)[C@]1(C)OC1[C@H](C)C1C[C@@](O)(NC(=O)O1)[C@H](OC)/C=C/C=C(\C)C2` (some centres not stated), 106 nM (active); with `CC[C@H](C)[C@@H]([C@@H](CC(=O)N1CCC[C@H]1[C@H](OC)[C@@H](C)C(=O)N[C@@H](Cc1ccccc1)C(=O)O)OC)N(C)C(=O)[C@@H](NC(=O)[C@H](C(C)C)N(C)C)C(C)C` (NMe2Val-V[Dil][Dolaproine]F-OH), 265 nM (active). `CC[C@@]1(O)C(=O)OCc2c1cc1n(c2=O)Cc2cc3ccccc3nc2-1`: the Potency was 334 nM (active).

Take `CC[C@H](C)[C@H](NC(=O)[C@H]1CCCCN1C)C(=O)N(C)[C@H](C[C@@H](OC(C)=O)c1nc(C(=O)N[C@@H](Cc2ccccc2)C[C@H](C)C(=O)O)cs1)C(C)C`: the Potency is 10.6 nM (active). `COc1cccc2c1C(=O)c1c(O)c3c(c(O)c1C2=O)C[C@@](O)(C(=O)CO)CC3OC1CC(N2CCOC(OC)C2)C(O)C(C)O1` (some centres not stated): the Potency is 13.3 nM (active).

Consider `CC[C@H](C)[C@@H]1NC(=O)CNC(=O)[C@H]2Cc3c([nH]c4cc(O)ccc34)S(=O)C[C@H](NC(=O)CNC1=O)C(=O)N[C@@H](CC(N)=O)C(=O)N1C[C@H](O)C[C@H]1C(=O)N[C@@H]([C@@H](C)[C@@H](O)CO)C(=O)N2` (some centres not stated), for which the Potency is 4720 nM (active).

The record behind these values is PubChem BioAssay AID2061304 (National Center for Advancing Translational Sciences (NCATS), 2025).
